In PubChem BioAssay AID1565 (Sanford-Burnham Center for Chemical Genomics, 2009):
About 3,200 (1.1%) of roughly 290,000 compounds were called active. The sample holds actives, similar compounds and a random draw of the others, so the mix is not that of the screen. Cut-off read from the data, not from the text of the source: active = inhibition above about 60%; inactive = the rest.

Target: Phosphoethanolamine/phosphocholine phosphatase (Homo sapiens) (UniProt Q8TCT1)
Experiment: PubChem AID 1565
Conditions: recombinant PHOSPHO1, absorbance phosphatase assay; at 13.3 µM; active compounds read high

Chain of Phosphoethanolamine/phosphocholine phosphatase (Homo sapiens) (Q8TCT1 whole entry, looked up): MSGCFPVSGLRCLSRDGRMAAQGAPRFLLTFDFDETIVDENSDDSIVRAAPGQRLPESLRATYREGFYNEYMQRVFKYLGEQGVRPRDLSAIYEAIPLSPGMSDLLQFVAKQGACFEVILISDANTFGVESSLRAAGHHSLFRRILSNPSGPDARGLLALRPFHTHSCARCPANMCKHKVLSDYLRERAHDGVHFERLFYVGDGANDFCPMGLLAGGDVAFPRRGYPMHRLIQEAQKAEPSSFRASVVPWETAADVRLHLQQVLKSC

inhibition, inactive:
Cc1c(CCC(=O)O)c(=O)oc2cc(OCc3ccc(Br)cc3)ccc12 4.7%
CC(C)Cc1nnc(NC(=O)CN2C(=O)NC3(CCCCC3)C2=O)s1 24%
CCOC(=O)CSc1nnc(-c2ccco2)n1C -19.7%
CC1(C)Cc2ccccc2/C(=C/C(=O)c2ccccc2)N1 24.1%
Fc1ccc(/C=N/n2c(COc3ccccc3)n[nH]c2=S)cc1 5.5%
O=C(Cn1ncc2c3ccccc3n(Cc3ccccc3)c2c1=O)NCc1ccccn1 -6.3%
CCCOc1cccc(C(=O)Nc2ccccc2C(=O)N2CCN(C)CC2)c1 24%
COc1ccc(C(=O)NC2CC2)cc1OC1CCN(Cc2ccc(SC)cc2)CC1 27.3%
CCOc1ccccc1Nc1nnc(SCc2ccc(C(=O)OC)o2)s1 48.3%
CCOc1ccc(-c2n[nH]c(=S)n2/N=C/c2cc3c(cc2[N+](=O)[O-])OCO3)cc1 57.5%
O=C(c1cccc([N+](=O)[O-])c1)N1CCN(Cc2ccccc2)CC1 18.4%
CCc1ccc(NC(=O)C(=O)NNC(=O)c2cccs2)cc1 44.9%
Cc1[nH]c(C)c(S(=O)(=O)N2CCN(c3cccc(C(F)(F)F)c3)CC2)c1C(=O)N1CCCC1 12.1%
Cc1ccc(-n2nc3c(=O)n(C(C)C(=O)NCc4ccc5c(c4)OCO5)nc(C)c3c2C)cc1 (configuration not stated) 18.3%
Cc1cc(C(=O)CSc2nc(N)cc(=O)[nH]2)c(C)n1Cc1ccco1 14.9%
CC(C)(C)SCCSC1=CC(=O)CC(c2ccccc2)C1 (configuration not stated) 14.1%
O=C(c1ccc(OC2CCN(Cc3ccccn3)CC2)cc1)N1CCCCCC1 32.8%
CN(CCc1ccccn1)C(=O)c1ccc(OC2CCN(Cc3ccccn3)CC2)cc1 17%
Cc1cc(C)cc(NC(=O)NCc2ccccn2)c1 19%
CCC(C)c1ccccc1NC(=O)CN(C)CC(=O)Nc1ccccc1SC (configuration not stated) 7%
CSCc1nnc(NC(=O)c2ccc(S(=O)(=O)N3CCCCC3C)cc2)o1 (configuration not stated) 32.3%
C=CCn1c(CNS(=O)(=O)c2ccc(Br)cc2)nnc1SC 38.1%
Cc1ccc2nc(N3C(=O)C(O)=C(C(=O)c4ccco4)C3c3cccc(O)c3)sc2c1 (configuration not stated) 40.5%
O=S(=O)(Nc1ccc2[nH]ncc2c1)c1ccccc1Cl -129%
COc1ccc(CNC(=O)C(NS(=O)(=O)c2cccc3nsnc23)C(C)C)cc1 (configuration not stated) 59.8%
O=C(NCc1ccc(Cl)cc1)NCc1ccc(Cl)cc1 42.1%
O=C(Nc1ccccc1)N1CCN(C(=O)Nc2ccccc2)CC1 15.9%
Cc1ccccc1OCC(=O)NNC(=O)c1cc(S(=O)(=O)N(C)C)ccc1N1CCCC1 33.4%
O=C(NCCCc1ccccc1)C(=O)c1c[nH]c2ccccc12 38.2%
Cc1ccc(NC(=O)C2CCCN2C(=O)OCc2ccccc2)cc1C (configuration not stated) 22.6%
NC(=O)C(Cc1ccccc1)NC(=O)C12CC3CC(CC(C3)C1)C2 (configuration not stated) 24.1%
CSCCC(NC(=O)COc1ccccc1)C(=O)OCC(=O)c1cc2ccccc2o1 (configuration not stated) 0.2%
Cc1nnc(SCC(N)=O)n1CC1CCCO1 (configuration not stated) 14.5%
CCCn1c(=O)c(C(=O)Nc2cc(C)ccn2)c(O)c2ccccc21 -7.8%
S=C(NCCc1ccccc1)Nc1ccccc1 22.6%
COCCCn1c(SCC(=O)Nc2ccccc2)nnc1-c1ccncc1 -12.8%
O=c1c(-c2ccccc2Cl)c[nH]n1-c1ccccc1 31.3%
CC1CCCCC1NC(=O)CSc1nnc(N)s1 (configuration not stated) -3.4%
O=C(NCc1cccnc1)C12CC3CC(CC(C3)C1)C2 32.6%
CSCCC(NC(=O)c1cc([N+](=O)[O-])cc([N+](=O)[O-])c1)c1nc2ccccc2[nH]1 (configuration not stated) -8.6%
CC(C)[C@H](NC(=O)N1CCn2c1nc1ccccc12)C(=O)NC1CC1 46.9%
Cc1c(Cl)cnc(NC(=O)COC(=O)c2ccc(S(=O)(=O)NCc3ccco3)cc2)c1Cl -11.7%
Cc1ncn(C23CC4CC(CC(O)(C4)C2)C3)n1 12.9%
O=C(COc1ccc(S(=O)(=O)N2CCOCC2)cc1Cl)N1CCOCC1 19%
O=c1ccc(-c2ccc(S(=O)(=O)Nc3ccccc3)o2)n[nH]1 1%
CCCCC(=O)Nc1nc(C)c(-c2csc(Nc3ccc(Cl)cc3)n2)s1 28.7%

inhibition, active:
Cc1ccc2c(CSc3nncs3)cc(=O)oc2c1 76.1%
NC(=O)c1c(NC(=O)CSc2nnc(-c3ccco3)n2N)sc2c1CCCC2 103%
C/C(=C\c1ccco1)C1Nc2cccc3cccc(c23)N1 94%
Cc1n[nH]c(=S)n1/N=C/c1ccc(Br)o1 99.1%
CN(C(=O)c1cccc([N+](=O)[O-])c1)c1ccccc1C(=O)NCc1ccccc1 61%
N#Cc1c(N2CCCCC2)nc(N)c2c(N)nc(SCC(=O)O)cc12 60.8%
COc1ccc(Cc2nnc(SCC(=O)c3cccc([N+](=O)[O-])c3)n2C)cc1 76.3%
CC(=O)c1cc(C#N)c(SCC(=O)C(C)(C)C)nc1C 75.8%
Oc1c(C(c2ccccn2)N2CCOCC2)ccc2cccnc12 (configuration not stated) 92.7%
O=C(CSc1nnc(-c2cccnc2)n1Cc1ccco1)c1ccc(Cl)cc1 79.6%
C=CCn1c(CSc2nc3ccccc3s2)nnc1SCC(=O)NCc1ccco1 89.7%
